Here are results for six compounds from ChEMBL document CHEMBL1961873, “Compounds: GSK PKIS; Assays: Nanosyn kinase panel” (2012).

The inhibition is the drop in the measured response relative to a control, in per cent.

In experiment [1] the target is Tyrosine-protein kinase CSK (Homo sapiens) (UniProt P41240). As to conditions: at 1 µM.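 Further: each value is an averaged inhibition reading.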
Experiment [2] has as its target T1, Discoidin domain-containing receptor 2 (Homo sapiens) (UniProt Q16832).
T1 sequence (whole entry): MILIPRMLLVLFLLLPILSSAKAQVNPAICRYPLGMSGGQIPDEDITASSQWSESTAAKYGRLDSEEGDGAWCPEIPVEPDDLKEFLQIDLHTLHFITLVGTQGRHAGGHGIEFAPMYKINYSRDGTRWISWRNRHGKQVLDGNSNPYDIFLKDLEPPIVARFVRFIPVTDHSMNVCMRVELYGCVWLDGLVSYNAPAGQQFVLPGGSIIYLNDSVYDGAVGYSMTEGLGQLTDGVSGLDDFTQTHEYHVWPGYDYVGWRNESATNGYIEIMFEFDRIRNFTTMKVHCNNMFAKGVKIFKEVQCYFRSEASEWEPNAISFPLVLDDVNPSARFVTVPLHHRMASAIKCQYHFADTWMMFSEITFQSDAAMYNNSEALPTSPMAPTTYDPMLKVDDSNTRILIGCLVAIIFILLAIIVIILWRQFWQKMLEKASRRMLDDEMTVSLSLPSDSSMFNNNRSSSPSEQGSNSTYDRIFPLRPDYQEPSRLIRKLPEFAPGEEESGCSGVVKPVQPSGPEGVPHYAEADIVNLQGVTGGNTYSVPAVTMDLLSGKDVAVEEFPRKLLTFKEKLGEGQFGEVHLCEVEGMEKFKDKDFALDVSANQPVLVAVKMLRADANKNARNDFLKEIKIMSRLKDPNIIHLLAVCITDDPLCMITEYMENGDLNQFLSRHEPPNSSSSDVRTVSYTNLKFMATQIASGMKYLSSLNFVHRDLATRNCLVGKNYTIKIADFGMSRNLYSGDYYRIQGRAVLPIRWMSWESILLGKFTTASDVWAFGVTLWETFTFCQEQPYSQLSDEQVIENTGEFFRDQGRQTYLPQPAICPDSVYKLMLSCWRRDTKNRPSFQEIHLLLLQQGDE
To be noted: at 0.1 µM.

Experiment [3] deals with T1, Discoidin domain-containing receptor 2 (Homo sapiens). To be noted: at 1 µM.
For experiment [4], the target named is Epidermal growth factor receptor (Homo sapiens) (UniProt P00533). To be noted: at 0.1 µM.
Epidermal growth factor receptor (Homo sapiens), sequence (P00533 whole entry): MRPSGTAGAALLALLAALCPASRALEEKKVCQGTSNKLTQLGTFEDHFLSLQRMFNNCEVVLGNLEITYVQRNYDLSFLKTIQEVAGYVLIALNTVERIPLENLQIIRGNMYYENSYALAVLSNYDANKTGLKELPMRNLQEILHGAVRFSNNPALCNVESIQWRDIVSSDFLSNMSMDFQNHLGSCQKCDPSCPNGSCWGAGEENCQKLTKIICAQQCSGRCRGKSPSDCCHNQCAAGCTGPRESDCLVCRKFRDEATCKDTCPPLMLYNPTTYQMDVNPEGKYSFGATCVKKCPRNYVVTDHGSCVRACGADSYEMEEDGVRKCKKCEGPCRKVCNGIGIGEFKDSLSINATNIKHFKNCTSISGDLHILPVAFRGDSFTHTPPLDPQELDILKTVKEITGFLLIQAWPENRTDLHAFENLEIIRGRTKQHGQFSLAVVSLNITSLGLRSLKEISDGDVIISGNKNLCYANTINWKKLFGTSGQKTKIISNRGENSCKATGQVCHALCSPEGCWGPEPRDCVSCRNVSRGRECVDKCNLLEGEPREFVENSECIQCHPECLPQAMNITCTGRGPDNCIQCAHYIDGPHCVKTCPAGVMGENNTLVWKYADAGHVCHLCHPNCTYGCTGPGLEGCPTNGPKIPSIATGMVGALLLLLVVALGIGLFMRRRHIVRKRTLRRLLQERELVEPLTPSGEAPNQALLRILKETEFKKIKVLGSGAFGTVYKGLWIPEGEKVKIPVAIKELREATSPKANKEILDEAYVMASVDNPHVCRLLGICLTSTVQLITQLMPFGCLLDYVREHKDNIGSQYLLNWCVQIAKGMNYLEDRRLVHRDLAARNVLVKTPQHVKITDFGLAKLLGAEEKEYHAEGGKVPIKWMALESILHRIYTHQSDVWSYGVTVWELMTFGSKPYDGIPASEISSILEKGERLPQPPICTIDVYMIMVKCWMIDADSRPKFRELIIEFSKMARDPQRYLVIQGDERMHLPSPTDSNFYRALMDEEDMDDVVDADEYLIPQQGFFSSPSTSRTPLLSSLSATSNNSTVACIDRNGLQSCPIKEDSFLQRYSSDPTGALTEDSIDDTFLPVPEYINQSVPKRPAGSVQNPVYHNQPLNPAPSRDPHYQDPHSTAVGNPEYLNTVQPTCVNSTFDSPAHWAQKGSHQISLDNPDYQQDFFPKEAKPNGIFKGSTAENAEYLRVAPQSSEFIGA
For experiment [5] the target is unchanged. As to conditions: at 1 µM.
Experiment [6] deals with Epidermal growth factor receptor (Homo sapiens), P00533 [L858R]. To be noted: at 0.1 µM.
Epidermal growth factor receptor (Homo sapiens), P00533 [L858R], sequence (P00533 whole entry L858R): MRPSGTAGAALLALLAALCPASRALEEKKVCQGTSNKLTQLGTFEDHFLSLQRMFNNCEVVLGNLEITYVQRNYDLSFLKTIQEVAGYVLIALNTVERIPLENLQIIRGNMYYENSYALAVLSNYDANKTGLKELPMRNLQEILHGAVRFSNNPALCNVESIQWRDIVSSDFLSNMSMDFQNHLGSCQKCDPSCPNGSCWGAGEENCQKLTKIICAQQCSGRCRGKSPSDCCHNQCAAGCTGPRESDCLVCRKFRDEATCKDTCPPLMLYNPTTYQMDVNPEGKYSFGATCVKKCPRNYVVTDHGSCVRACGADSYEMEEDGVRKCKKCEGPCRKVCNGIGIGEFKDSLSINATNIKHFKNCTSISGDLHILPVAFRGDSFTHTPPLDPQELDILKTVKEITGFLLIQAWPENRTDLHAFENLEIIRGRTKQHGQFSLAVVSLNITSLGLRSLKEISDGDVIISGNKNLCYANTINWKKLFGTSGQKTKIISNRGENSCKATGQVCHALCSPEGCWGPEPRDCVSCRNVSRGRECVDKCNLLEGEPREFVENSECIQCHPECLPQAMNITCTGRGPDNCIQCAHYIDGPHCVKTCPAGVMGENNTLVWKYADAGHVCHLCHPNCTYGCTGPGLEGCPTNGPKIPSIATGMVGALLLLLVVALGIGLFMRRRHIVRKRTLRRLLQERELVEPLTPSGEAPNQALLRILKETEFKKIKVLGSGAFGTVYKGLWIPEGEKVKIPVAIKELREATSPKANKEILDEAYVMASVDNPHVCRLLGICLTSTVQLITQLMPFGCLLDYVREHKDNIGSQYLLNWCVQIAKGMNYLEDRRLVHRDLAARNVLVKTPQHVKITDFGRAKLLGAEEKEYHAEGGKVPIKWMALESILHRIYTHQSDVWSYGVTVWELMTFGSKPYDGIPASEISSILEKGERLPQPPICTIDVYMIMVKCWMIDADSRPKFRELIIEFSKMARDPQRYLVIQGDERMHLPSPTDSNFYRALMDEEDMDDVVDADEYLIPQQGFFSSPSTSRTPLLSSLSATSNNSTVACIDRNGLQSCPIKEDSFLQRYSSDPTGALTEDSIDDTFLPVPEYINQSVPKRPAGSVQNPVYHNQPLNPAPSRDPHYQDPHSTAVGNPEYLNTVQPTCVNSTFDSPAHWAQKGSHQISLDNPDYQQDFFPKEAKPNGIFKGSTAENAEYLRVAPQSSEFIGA
Experiment [7] shares this test system. To be noted: at 1 µM.
In experiment [8] the test system is Epidermal growth factor receptor (Homo sapiens), P00533 [L861Q]. To be noted: at 0.1 µM.
Epidermal growth factor receptor (Homo sapiens), P00533 [L861Q], sequence (P00533 whole entry L861Q): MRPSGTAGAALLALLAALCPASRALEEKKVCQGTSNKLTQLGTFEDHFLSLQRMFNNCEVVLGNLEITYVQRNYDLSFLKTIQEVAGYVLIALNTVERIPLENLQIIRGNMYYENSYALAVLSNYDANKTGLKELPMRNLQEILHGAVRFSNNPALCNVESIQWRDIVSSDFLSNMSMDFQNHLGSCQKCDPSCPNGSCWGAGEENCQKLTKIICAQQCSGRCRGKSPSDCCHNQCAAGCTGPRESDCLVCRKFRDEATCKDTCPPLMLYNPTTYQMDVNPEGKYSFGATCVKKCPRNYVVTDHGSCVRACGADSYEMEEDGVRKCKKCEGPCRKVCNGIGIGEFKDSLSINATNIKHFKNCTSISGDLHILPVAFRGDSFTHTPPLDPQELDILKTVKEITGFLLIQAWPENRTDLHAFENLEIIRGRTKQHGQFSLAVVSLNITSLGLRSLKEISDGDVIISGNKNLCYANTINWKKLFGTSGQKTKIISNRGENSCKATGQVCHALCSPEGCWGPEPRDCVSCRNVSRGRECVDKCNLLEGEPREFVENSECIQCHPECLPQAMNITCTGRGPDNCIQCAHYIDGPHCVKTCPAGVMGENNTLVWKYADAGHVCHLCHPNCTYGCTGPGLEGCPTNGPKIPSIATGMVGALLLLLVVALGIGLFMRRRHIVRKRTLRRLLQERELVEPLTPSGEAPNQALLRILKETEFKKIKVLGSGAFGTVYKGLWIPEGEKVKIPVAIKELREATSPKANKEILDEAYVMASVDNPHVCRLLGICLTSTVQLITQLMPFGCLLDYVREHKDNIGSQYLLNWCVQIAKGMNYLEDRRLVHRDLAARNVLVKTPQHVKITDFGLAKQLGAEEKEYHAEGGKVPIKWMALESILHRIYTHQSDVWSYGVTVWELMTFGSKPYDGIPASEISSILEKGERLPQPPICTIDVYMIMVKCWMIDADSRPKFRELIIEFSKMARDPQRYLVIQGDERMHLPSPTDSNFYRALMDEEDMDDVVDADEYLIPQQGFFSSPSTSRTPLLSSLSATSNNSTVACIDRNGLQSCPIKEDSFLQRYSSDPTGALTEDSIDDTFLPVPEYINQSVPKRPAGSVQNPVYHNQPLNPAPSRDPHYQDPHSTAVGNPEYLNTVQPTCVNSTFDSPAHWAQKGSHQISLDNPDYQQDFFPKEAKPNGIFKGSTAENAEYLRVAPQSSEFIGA
The test system is the same in experiment [9]. To be noted: at 1 µM.
Experiment [10] deals with Epidermal growth factor receptor (Homo sapiens), P00533 [T790M]. To be noted: at 0.1 µM.
Experiment [11] shares this test system. As to conditions: at 1 µM.
The subject of experiment [12] is Epidermal growth factor receptor (Homo sapiens), P00533 [L858R,T790M]. To be noted: at 0.1 µM.
Experiment [13] has the same test system. As to conditions: at 1 µM.
In experiment [14] the target is Ephrin type-A receptor 2 (Homo sapiens) (UniProt P29317). To be noted: at 0.1 µM.
For experiment [15] the target is unchanged. As to conditions: at 1 µM.
Experiment [16] concerns the target T2, Ephrin type-A receptor 3 (Homo sapiens) (UniProt P29320).
T2 sequence (whole entry): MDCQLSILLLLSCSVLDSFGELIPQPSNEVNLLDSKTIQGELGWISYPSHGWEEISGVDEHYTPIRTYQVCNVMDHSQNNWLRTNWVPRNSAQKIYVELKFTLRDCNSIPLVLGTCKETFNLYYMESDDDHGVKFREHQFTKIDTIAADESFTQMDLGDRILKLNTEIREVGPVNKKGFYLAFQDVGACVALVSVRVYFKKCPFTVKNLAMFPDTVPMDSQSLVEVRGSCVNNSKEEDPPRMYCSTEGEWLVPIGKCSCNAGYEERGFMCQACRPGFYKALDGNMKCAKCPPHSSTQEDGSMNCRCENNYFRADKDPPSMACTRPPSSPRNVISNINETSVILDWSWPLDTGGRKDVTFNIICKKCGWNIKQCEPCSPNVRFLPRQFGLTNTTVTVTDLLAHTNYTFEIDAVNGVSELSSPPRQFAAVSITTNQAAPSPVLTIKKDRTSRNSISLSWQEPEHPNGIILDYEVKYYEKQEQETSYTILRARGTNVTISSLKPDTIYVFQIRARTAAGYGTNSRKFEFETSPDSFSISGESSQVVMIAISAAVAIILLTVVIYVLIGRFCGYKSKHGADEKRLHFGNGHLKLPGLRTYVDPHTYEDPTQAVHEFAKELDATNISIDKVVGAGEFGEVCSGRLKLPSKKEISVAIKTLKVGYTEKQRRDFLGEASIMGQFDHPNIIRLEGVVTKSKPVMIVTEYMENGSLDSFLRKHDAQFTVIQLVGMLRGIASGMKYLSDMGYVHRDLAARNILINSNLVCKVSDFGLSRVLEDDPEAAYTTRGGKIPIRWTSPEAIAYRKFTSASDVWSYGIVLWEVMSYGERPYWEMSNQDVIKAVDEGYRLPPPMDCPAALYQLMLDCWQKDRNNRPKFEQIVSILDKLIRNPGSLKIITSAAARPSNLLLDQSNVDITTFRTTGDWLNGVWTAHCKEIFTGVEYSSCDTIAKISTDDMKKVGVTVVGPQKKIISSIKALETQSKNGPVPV
As to conditions: at 0.1 µM.

The target in experiment [17] is T2, Ephrin type-A receptor 3 (Homo sapiens). As to conditions: at 1 µM.
For experiment [18], the target named is Ephrin type-A receptor 4 (Homo sapiens) (UniProt P54764). As to conditions: at 0.1 µM.
Ephrin type-A receptor 4 (Homo sapiens), sequence (P54764 whole entry): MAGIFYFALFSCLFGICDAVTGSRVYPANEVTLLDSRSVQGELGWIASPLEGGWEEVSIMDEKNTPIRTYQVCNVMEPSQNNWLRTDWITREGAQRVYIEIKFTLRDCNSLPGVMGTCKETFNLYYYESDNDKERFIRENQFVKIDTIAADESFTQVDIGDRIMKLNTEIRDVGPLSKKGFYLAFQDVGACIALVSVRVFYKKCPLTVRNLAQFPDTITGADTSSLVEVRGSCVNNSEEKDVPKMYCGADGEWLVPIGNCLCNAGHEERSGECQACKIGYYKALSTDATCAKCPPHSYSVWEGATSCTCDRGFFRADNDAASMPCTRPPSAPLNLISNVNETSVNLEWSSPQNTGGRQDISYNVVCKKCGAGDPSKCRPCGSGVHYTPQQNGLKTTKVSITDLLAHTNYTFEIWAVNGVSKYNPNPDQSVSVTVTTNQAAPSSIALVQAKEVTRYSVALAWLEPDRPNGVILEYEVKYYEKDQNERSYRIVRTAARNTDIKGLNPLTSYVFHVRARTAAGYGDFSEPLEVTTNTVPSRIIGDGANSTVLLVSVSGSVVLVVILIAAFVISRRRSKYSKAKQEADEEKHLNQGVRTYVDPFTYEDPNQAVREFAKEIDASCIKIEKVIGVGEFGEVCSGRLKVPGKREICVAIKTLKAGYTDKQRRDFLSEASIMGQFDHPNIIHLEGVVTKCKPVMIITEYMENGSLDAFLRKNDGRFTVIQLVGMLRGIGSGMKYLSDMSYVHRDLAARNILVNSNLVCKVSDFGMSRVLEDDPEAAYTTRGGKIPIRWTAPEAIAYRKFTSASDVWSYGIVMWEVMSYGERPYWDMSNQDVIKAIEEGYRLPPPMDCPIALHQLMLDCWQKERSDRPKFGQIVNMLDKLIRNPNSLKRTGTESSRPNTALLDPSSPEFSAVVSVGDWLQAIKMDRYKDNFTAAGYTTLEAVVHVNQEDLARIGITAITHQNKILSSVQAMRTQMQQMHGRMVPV
For experiment [19] the target is unchanged. To be noted: at 1 µM.
Experiment [20] deals with T3, Ephrin type-B receptor 2 (Homo sapiens) (UniProt P29323).
T3 sequence (whole entry): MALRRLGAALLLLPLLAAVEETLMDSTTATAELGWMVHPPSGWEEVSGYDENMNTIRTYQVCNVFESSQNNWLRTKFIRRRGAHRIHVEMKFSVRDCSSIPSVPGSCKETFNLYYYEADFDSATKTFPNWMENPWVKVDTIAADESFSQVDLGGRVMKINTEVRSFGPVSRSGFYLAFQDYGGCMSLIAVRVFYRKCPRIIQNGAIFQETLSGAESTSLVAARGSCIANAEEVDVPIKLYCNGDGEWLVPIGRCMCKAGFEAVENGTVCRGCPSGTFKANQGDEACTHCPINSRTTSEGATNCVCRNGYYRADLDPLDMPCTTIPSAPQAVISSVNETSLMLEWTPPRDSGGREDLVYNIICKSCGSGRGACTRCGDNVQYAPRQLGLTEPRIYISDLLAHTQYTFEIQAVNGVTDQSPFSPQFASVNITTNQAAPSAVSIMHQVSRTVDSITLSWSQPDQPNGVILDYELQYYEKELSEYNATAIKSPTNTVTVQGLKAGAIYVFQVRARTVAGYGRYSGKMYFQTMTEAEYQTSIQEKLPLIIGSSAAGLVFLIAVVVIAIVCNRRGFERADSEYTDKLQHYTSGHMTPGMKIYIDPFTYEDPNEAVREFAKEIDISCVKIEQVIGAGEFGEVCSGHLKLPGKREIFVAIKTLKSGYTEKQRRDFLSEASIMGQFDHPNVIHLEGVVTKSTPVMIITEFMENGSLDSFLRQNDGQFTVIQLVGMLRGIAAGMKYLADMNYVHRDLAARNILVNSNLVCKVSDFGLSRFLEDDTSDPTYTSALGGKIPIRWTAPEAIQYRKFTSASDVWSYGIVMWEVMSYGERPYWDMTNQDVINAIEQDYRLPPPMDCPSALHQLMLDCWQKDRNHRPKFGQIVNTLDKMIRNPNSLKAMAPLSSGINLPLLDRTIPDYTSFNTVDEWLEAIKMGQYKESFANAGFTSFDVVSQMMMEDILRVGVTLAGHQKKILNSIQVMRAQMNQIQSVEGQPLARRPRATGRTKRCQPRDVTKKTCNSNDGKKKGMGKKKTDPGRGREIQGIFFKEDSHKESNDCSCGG
To be noted: at 0.1 µM.

Tyrosine-protein kinase CSK (Homo sapiens), sequence (P41240 2-450 limits assumed): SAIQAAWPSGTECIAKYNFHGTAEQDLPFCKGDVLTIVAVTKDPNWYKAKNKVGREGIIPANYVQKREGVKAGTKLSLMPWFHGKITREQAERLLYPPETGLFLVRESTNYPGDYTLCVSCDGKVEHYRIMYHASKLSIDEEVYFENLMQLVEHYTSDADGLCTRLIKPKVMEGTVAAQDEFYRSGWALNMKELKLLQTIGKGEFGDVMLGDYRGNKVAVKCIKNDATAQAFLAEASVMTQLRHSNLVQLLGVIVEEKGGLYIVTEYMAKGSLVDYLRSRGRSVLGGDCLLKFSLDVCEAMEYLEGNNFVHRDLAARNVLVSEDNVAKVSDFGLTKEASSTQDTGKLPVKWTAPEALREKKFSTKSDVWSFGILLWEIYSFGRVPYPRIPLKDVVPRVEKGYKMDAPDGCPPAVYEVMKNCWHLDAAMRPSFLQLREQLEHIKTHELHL

On to `NS(=O)(=O)c1ccc(N/N=C2\C(=O)Nc3ccc(Cl)cc32)cc1`, for which the inhibition is 7.01% in experiment [1]; 0.3% in experiment [2]; 3.13% in experiment [3]; -0.16% in [4]; 5.53% in experiment [5]; 2.02% in experiment [6]. For the same compound, the inhibition in experiment [7] is 5.32%; in experiment [8] it was 1.9%; in [9] it was 3.4%; in experiment [10], 0.9%; in experiment [11], 4.35%; in experiment [12], -0.89%. The inhibition in experiment [13] came out at 2.78%; in experiment [14], 1.86%; in experiment [15], 1.3%; in experiment [16], 4.83%; in experiment [17], 4.35%; in experiment [18], 7.66%. The values for the inhibition in [19] and in [20] were 12.2% and 3.99%, respectively.

In the case of `Nc1nccc(-c2c(-c3ccc(F)cc3)ncn2CCCN2CCOCC2)n1`, the inhibition is 2.85% in experiment [1]; -0.61% in experiment [2]; -1.04% in [3]; -0.84% in experiment [4]; 6.38% in [5]; 5.87% in experiment [6]. Also, the inhibition in [7] turned out to be 31.9%; in experiment [8] it was 4.34%; in experiment [9], 10.9%; in experiment [10] it was 2.78%; in experiment [11] it was 3.66%; in [12], 3.71%. Further, the inhibition in [13] is 0.56%; in [14] it was -0.08%; in experiment [15] it was 0.96%; in experiment [16], 0.74%; in experiment [17], 3.02%; in experiment [18], 7.96%. Further, the inhibition in [19] came out at 9.12%; in experiment [20] it was 4.96%.

`Oc1cccc(-c2nc(-c3ccccc3)[nH]c2-c2ccncc2)c1`: the inhibition in [1] stood at 16.5%; in experiment [2], 2.82%; in experiment [3], 10.9%; in experiment [4] it was 2.76%; in experiment [5], 4.4%; in [6] it was 6.31%. Also, the inhibition in experiment [7] came to 19.7%; in [8] it was 4.74%; in [9], 8.26%; in experiment [10], 1.84%; in experiment [11], 2.55%; in [12], 2.26%. The inhibition in experiment [13] came out at 4.01%; in experiment [14] it was 1.93%; in [15], 7.66%; in [16], 7.79%; in experiment [17], 6.42%; in experiment [18] it was 11.7%. The inhibition turned out to be 32.9% in [19] and 8.8% in [20].

Take `NS(=O)(=O)c1ccc(-c2cc3ccncc3cc2OCc2ccccc2)cc1`: the inhibition was 5.2% in [1]; 1.3% in experiment [2]; 2.48% in [3]; -0.53% in experiment [4]; 2.78% in experiment [5]; 5.04% in [6]. In addition, the inhibition in [7] was 12.6%; in experiment [8] it was 3.81%; in [9], 5.67%; in [10], 1.46%; in experiment [11], 4.44%; in [12], 2.11%. For the same compound, the inhibition in experiment [13] turned out to be 2.39%; in experiment [14] it was 0.69%; in experiment [15] it was 0.7%; in experiment [16] it was 2.29%; in [17] it was 3.77%; in experiment [18], 9.03%. Besides, the inhibition is 10.4% in experiment [19] and 7.31% in experiment [20].

For the compound `NS(=O)(=O)c1ccc(NC=C2C(=O)Nc3ccc4ncsc4c32)cc1`, the inhibition in experiment [1] came out at 3.77%; in [2], 1.65%; in [3], 6.94%; in experiment [4], 0.01%; in [5], 0.9%; in [6], 3.08%. The inhibition is 5.45% in experiment [7]; 2.21% in [8]; 0.54% in experiment [9]; 2.24% in experiment [10]; 2.64% in experiment [11]; 3.17% in experiment [12]. For the same compound, the inhibition in experiment [13] came to 9.63%; in experiment [14], 2.13%; in experiment [15], 7.25%; in experiment [16], 5.57%; in experiment [17] it was 12.8%; in experiment [18] it was 11.3%. Moreover, the inhibition in [19] was determined as 33.7%; in experiment [20], 4.62%.

Consider `CCn1c(-c2nonc2N)nc2c(C#CC(C)(C)O)nc(OCCNC)cc21`, for which the inhibition in [1] amounted to 5.91%; in experiment [2] it was 1.73%; in experiment [3], 2.04%; in experiment [4] it was 0.82%; in [5], 0.07%; in [6] it was 1.22%. In addition, the inhibition in experiment [7] is 3.32%; in experiment [8], 1.91%; in experiment [9], 2.32%; in [10] it was 1.88%; in experiment [11] it was 1.6%; in experiment [12], -1.42%. For the same compound, the inhibition in experiment [13] is 0.02%; in [14], 0.18%; in [15], -0.52%; in [16], 1.69%; in experiment [17], 3.22%; in experiment [18], 4%. The figures for the inhibition in experiment [19] and in experiment [20] were 8.24% and 8.92%, respectively.
